Hit rate of the full screen: of about 52,000 compounds, about 4,300 (8.3%) were called active. Cut-off read from the data, not from the text of the source: active = survival mostly below about 52% (no sharp cut-off); inactive = mostly above about 56%. Only a selection was taken, and actives are over-represented in it overall.

92 compounds from PubChem BioAssay AID463173 (ICCB-Longwood Screening Facility, Harvard Medical School, 2010) can be followed below.

The assay concerns DeltatarO mutant. Kind of assay: growth inhibition of S. aureus wild type versus tarO mutant, primary screen, teichoic acid synthesis inhibitors, RN4220, OD600 (AID 463173). The following applies: OD600, 18 h, active compounds read low, screened at 18.75 µg/mL (by protocol).
Regarding `CC(C)(C)n1cnc2cc(NCc3ccccc3Cl)ccc21`, the survival is 7% (active). The same measure for `Fc1ccc(Nc2c(-c3ccco3)nc3ccccn23)cc1`: 53% (inactive); for `C=C(C)Cn1c(SCC(=O)Nc2ccccc2C)nc2sc3c(c2c1=O)CCCC3`: 126% (inactive); for `CCn1c(CN2CCCCC2)nc2cc(NC(=O)c3ccc([N+](=O)[O-])cc3)ccc21`: 90% (inactive). The same measure for `Cn1c(=O)n(CCc2ccccc2)c(=O)c2c1nc1n2CCN1c1ccc(Cl)cc1`: 76% (inactive).

Consider `CCC1CN(C(=O)NCc2ccc(F)cc2)c2cc(Cl)ccc2O1` (configuration not stated), for which the survival is 39% (active). The same measure for `CCOC(=O)c1ccc(NC(=O)CCn2c(=O)c3cccn3c3ccccc32)cc1`: 91% (inactive); for `CCOc1ccc(NC(=O)Cc2coc3ccc(C)cc23)cc1`: 106% (inactive); for `COc1ccc(-c2nc(C)c(CCNC(=O)c3cccs3)s2)cc1`: 61% (inactive). The same measure for `CCN(CC)c1ccc(NC(=O)CCS(=O)(=O)c2cccc3nsnc23)c(C)c1`: 44% (active). As for `CCOc1ccc2c(c1)c(=O)c(C(=O)c1ccc(CC)cc1)cn2CC(=O)Nc1ccccc1C`, the figure is 70% (inactive); as for `CCCCn1cc(S(=O)(=O)c2ccccc2)c(=O)c2cc(F)c(N3CCC(C)CC3)cc21`, 68% (inactive). In the case of `N#C/C(=C\c1ccc(F)cc1)c1nc(-c2ccc(-c3ccccc3)cc2)cs1`, the survival was 69% (inactive). Take `CCOC(=O)c1cc(C)n(CC2CCC(C(=O)Nc3ccc(Cl)cc3)CC2)c1C` (configuration not stated): the survival was 46% (active). As for `COc1ccc(N2CCN(C(=O)c3cc4c(-c5ccccc5F)nn(C)c4s3)CC2)cc1`, the figure is 65% (inactive); as for `Cc1cccc(CSc2ncc(Cl)c(C(=O)Nc3nnc(C)s3)n2)c1`, 73% (inactive); as for `CCS(=O)(=O)c1ncc(Cl)c(C(=O)N(Cc2ccccc2)Cc2ccco2)n1`, 52% (inactive).

Regarding `COc1cccc(Cn2c(=O)n(Cc3ccco3)c(=O)c3oc4ccccc4c32)c1`, the survival was 66% (inactive). In the case of `CCOC(=O)Nc1ccc(C(=O)OC)cc1`, the survival is 75% (inactive). The same measure for `CNC(=O)c1c[nH]c2ccc(S(=O)(=O)Nc3cccc(Cl)c3C)cc2c1=O`: 91% (inactive). On to `CCN1c2ccccc2-c2nc(SCC(=O)Nc3c(C)cc(C)cc3C)ncc2S1(=O)=O`, for which the survival was 102% (inactive). The same measure for `COc1ccc(N2CC(NC(=O)c3ccco3)CC2=O)cc1` (configuration not stated): 58% (inactive). `CC(C(=O)Nc1ccccc1C(F)(F)F)n1nc(-c2ccccc2)c2c(c1=O)CCCC2` (configuration not stated): the survival was 30% (active). The same measure for `CCOc1ccc(S(=O)(=O)Nc2ccc3c(c2)c(C(C)=O)c(C)n3S(=O)(=O)c2ccc(OCC)cc2)cc1`: 67% (inactive); for `CCOC(=O)c1ccc2c(c1)N(CC(=O)Nc1ccc(C)cc1C)C(=O)c1ccccc1S2`: 112% (inactive).

`COc1ccc(-n2c3c(cc(-c4nc(-c5ccc(Cl)cc5)cs4)c2=O)C(=O)CC(C)(C)C3)cc1Cl`: the survival was 79% (inactive).

Regarding `Cc1cccn2c(=O)cc(CSc3nnc(NC(=O)COc4ccccc4)s3)nc12`, the survival was 84% (inactive). The same measure for `Cc1ccc(-n2nc(C)c(C(=O)NCCCN3CCN(c4ccc(F)cc4)CC3)c2-n2cccc2)cc1`: 92% (inactive); for `CCCc1cc(N2CCN(c3cc(Cl)ccc3C)CC2)n2cnnc2n1`: 30% (active). As for `O=C1c2[nH]nc(-c3ccc(Br)cc3)c2C(c2cccc(O)c2)N1c1ccc(Cl)cc1` (configuration not stated), the figure is -10% (active); as for `Cc1cc(-c2nc3ncccc3o2)ccc1NC(=O)COc1ccc(C(C)(C)C)cc1`, 32% (active). As for `Cc1ccc(CNc2oc(-c3ccc(COc4ccc(C)cc4)o3)nc2C#N)cc1`, the figure is 65% (inactive). For the compound `COc1ccc(CNC(=O)c2ccc3c(c2)N(C)C(=O)C2CCCCN32)cc1OC` (configuration not stated), the survival was 75% (inactive). The same measure for `Cc1[nH]c2ccccc2c1SCCNC(=O)c1ccc(F)cc1`: 59% (inactive). On to `Cn1c(=O)c(=O)n(C)c2cc(S(=O)(=O)CCC(=O)Nc3cccc(C(F)(F)F)c3)ccc21`, for which the survival is 80% (inactive). As for `COc1ccc(Cl)cc1NC(=O)CCc1nc(-c2ccccc2F)no1`, the figure is 20% (active); as for `Cc1ccc(N2CCN(C(=O)Cn3ncc4c([nH]c5ccc(C)cc54)c3=O)CC2)c(C)c1`, 94% (inactive); as for `Nc1c(-c2nc(-c3ccc(F)cc3)cs2)c2ccccn2c1C(=O)c1ccc2c(c1)OCO2`, 89% (inactive). Turning to `COc1ccccc1OCC(=O)NCC(c1ccc(Cl)cc1)N1CCCCC1` (configuration not stated), the survival is 61% (inactive).

As for `Cc1ccc(S(=O)(=O)c2nnn3c2nc(N(C)Cc2ccccc2)c2cc(Cl)ccc23)cc1C`, the survival was 108% (inactive).

On to `Cc1ccc(C)c(CN2C(=O)c3ccccc3S(=O)c3ccc(C(=O)NCc4ccco4)cc32)c1` (configuration not stated), for which the survival is 72% (inactive).

For `COc1ccc(C(=O)COC(=O)CCCC(=O)Nc2cc(C(F)(F)F)ccc2Cl)cc1`, the survival is 53% (inactive). As to `CCOC(=O)c1ccc(N2C(=O)Cc3cc(OCC)c(OCC)cc3C2c2ccccc2)cc1` (configuration not stated), the survival is 117% (inactive).

Turning to `Cc1cccc(OCCCn2c(CCNC(=O)C3CCCCC3)nc3ccccc32)c1`, the survival is 37% (inactive).

`CCOc1ccc(-n2nc3ccc(NC(=O)Cc4ccccc4)cc3n2)cc1`: the survival was 74% (inactive). The same measure for `Cc1cccc(N2CCN(S(=O)(=O)c3ccc4c(c3)C(C(C)C)C(=O)N4)CC2)c1C` (configuration not stated): 55% (inactive); for `CC(=O)NCC(c1ccc2c(c1)OCO2)N1CCN(c2ccccc2)CC1` (configuration not stated): 80% (inactive). The same measure for `O=C(Nc1ccc(F)cc1)c1ccc(CN2CC(=O)N3CCCCC3C2=O)cc1` (configuration not stated): -4% (active); for `CCOC(=O)c1cc2c(=O)n3ccccc3nc2n(CC2CCCO2)c1=NC(=O)c1ccccc1C` (configuration not stated): 43% (active). The same measure for `Cc1ccc(-c2nc(N3CCCC(C)C3)c3ccccc3n2)cc1` (configuration not stated): -2% (active); for `CC(=O)CSc1nnc2cc(C)c3cc(C)cc(C)c3n12`: 106% (inactive). In the case of `CCc1ccc(CN(Cc2ccco2)c2cnc(S(C)(=O)=O)nc2C(=O)Nc2ccccc2Cl)cc1`, the survival is 101% (inactive). As for `CCSc1ncc(Cl)c(C(=O)N(Cc2ccccc2)Cc2ccco2)n1`, the figure is 106% (inactive); as for `COCCCNC(=O)CCCN1C(=O)CCn2nc(-c3cccn3C)cc21`, 97% (inactive). The same measure for `COc1cc(SC)ccc1C(=O)NCc1ccccc1`: 95% (inactive).

As for `Cc1cc(C)cc(NC(=O)C(=O)NCC(c2ccc3c(c2)OCO3)N2CCOCC2)c1` (configuration not stated), the survival is 107% (inactive).

For `COC(=O)c1ccc2nc(C)cc(Nc3ccc(O)cc3)c2c1`, the survival was 186% (inactive).

For `CCOc1ccccc1NC(=O)c1cc2c(=O)[nH]c3ccccc3c2s1`, the survival is 60% (inactive). As for `CC(C)C(c1nnnn1Cc1ccccc1)N1CCN(c2ccccc2)CC1` (configuration not stated), the figure is 87% (inactive); as for `CS(=O)(=O)N1CCC(c2nc(-c3ccc(S(=O)(=O)NCC4CCCO4)cc3)no2)CC1` (configuration not stated), 85% (inactive); as for `Cc1cc2ncn(CCC(=O)Nc3ccccc3F)c2cc1C`, 103% (inactive).

Regarding `COc1ccccc1-c1cc(C(=O)Nc2c(C)nn(Cc3ccc(Cl)cc3)c2C)no1`, the survival is 29% (active).

For `COC(=O)c1ccccc1NC(=O)c1ccc(COc2cc(C)cc(C)c2)o1`, the survival is 40% (inactive).

On to `CCOC(=O)c1c(Nc2cccc(C)c2)nnc(-c2ccccc2)c1-c1ccccc1`, for which the survival is -4% (active). The same measure for `Cc1ccc(-c2cc3ncc(C(=O)c4cc([N+](=O)[O-])ccc4O)cn3n2)cc1`: 8% (active); for `Cc1ccc(CCNC(=O)c2ccc(CSCc3ccccc3C)o2)cc1`: 32% (active); for `CC(C)Oc1ccc(CNC(=O)c2cnc3sc(N4CCCCC4)nn3c2=O)cc1`: 124% (inactive). `CCC(CC)c1nn2c(=O)cc(COc3ccc(NC(=O)c4ccccc4Cl)cc3)nc2s1`: the survival was 94% (inactive). As for `Cc1cc(OC(C)C(=O)Nc2sc3c(c2C(N)=O)CCCC3)ccc1Cl` (configuration not stated), the figure is 59% (inactive).

With `COc1ccc(Cn2c(C(=O)O)c(CNCc3cccs3)c3ccc(C)cc32)cc1`, the survival was 89% (inactive). The same measure for `CCOc1ccccc1CNC(=O)c1ccc2c(c1)sc1nc(-c3ccccc3)cn12`: 67% (inactive); for `COc1ccc(-c2oc3ncn4nc(-c5ccccc5Br)nc4c3c2-c2ccc(OC)cc2)cc1`: 77% (inactive); for `Cc1ccc(C)c(N2CCN(C(=O)c3cc4c(=O)n(Cc5cccnc5)ccc4nc3C)CC2)c1`: 46% (active). The same measure for `CCC(Oc1ccccc1F)C(=O)Nc1c(C(=O)c2ccccc2)oc2ccccc12` (configuration not stated): 53% (inactive); for `CCN1CCN(C(=O)c2cnn(-c3ccc(F)cc3F)c2C2CCN(C(=O)OC(C)(C)C)CC2)CC1`: 86% (inactive). As for `CCCCOc1ccc(CSCCN=C(N)N)cc1`, the figure is 1% (active); as for `CC(=O)N1CCc2c(sc(NC(=O)CSc3ccc(C)cc3)c2-c2nc3ccccc3s2)C1`, 92% (inactive). Take `Cc1cccc(-c2nc(SCC(=O)Nc3ccc4c(c3)OCO4)c(-c3ccccc3)[nH]2)c1`: the survival was 40% (active).

For the compound `CN(c1ccccc1)S(=O)(=O)c1nnc(NC(=O)c2ccco2)s1`, the survival is 47% (inactive). Consider `Cc1ccccc1NC(=S)N1CCC(NC(=O)C(C)(C)C)CC1`, for which the survival is 92% (inactive). As for `COc1cc(NC(=O)c2cc3ccccn3n2)cc(OC)c1OC`, the figure is 69% (inactive); as for `COc1ccc(OC)c(CCNC(=O)CCn2c(=O)c3cccn3c3ccc(F)cc32)c1`, 58% (inactive); as for `COC(=O)c1c(NC(=O)c2cccs2)sc2c1C(C(=O)OC)CC2` (configuration not stated), 94% (inactive). The same measure for `COc1ccc(-c2nc3cc(C)ccn3c2NC(=O)c2cccc(F)c2)cc1`: 53% (active). For the compound `Cc1ccc(S(=O)(=O)n2nc(-c3ccccc3)nc2NCc2ccccc2Cl)cc1`, the survival was 85% (inactive). The same measure for `COC(=O)NCc1c(C)nn(-c2ccccc2)c1-n1cccc1`: 96% (inactive); for `COc1ccc(OC)c(NC(=O)CN(c2ccccc2OC)S(=O)(=O)c2ccc(C)cc2)c1`: 54% (inactive); for `CCc1cc2c(cc3c(=O)n(CC(=O)N4CCCCC4)nc(CC)n32)s1`: 77% (inactive). The same measure for `Cc1ccccc1-c1nc(CN2CCCC(C(=O)NCc3ccc(Cl)cc3)C2)c(C)o1` (configuration not stated): 61% (inactive); for `COc1ccc(N2CCN(C(=O)C(CC(C)C)NS(=O)(=O)c3ccc4nc(C)sc4c3)CC2)cc1` (configuration not stated): 77% (inactive). As for `N#Cc1c(N)nc2c(c1-c1ccccc1)CCCC2`, the figure is 102% (inactive); as for `Cc1c(C(=O)Nc2ccccc2F)sc2ncnc(N(C)C3CCCCC3)c12`, 37% (active).
